Source: PubChem BioAssay
Shown are actives, neighbours in structure and some others; about 2.6% of the full set was active somewhere.
APOBEC3G inh – inhibitors of human APOBEC3G DNA deaminase. Q9HC16. recombinant A3G, ssDNA deamination FAM/TAMRA fluorescence. 330,000 tested, 0.28% active. inhibition, % at 20 µM;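 active = inhibition of at least 40% at 20 µM, with no more than 30% in the related APOBEC3A deaminase screen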;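 also: plate controls were DMSO wells with A3G for no effect and wells lacking A3G enzyme for full effect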
PABP FP inh – blocks human PABP binding to poly(A) RNA; fluorescence polarization; 290,000 tested, 1% active; P11940; calls only at 35 µM;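 also: calls also rest on retests at 20 µM and on dose response follow-up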
PABP1 MLLE inh – inhibitors of microRNA-mediated deadenylation, human PABP1 MLLE binding. P11940. GST-MLLE / FITC-PAM2 fluorescence polarization. inhibition, % at 20 µM. 360,000 tested, 0.36% active. AID 588489; in the data active = inhibition above about 35%, passing the limit was not always enough;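 also: plate controls were DMSO wells with GST-MLLE for no effect and wells lacking GST-MLLE protein for full effect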
eIF4H inh – inhibitors of RNA binding by human eIF4H | Q15056 | inhibition, % at 35 µM | 290,000 tested, 0.94% active | eIF4H fluorescence polarization binding assay;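 also: calls also rest on retests at 20 µM and on dose response follow-up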
APOBEC3A inh – human APOBEC3A DNA deaminase inhibition. P31941. recombinant A3A, FAM/TAMRA ssDNA deamination fluorescence. inhibition, % at 20 µM. 330,000 tested, 0.41% active. AID 493011;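 active = at least 40% inhibition at 20 µM here, with at most 30% in a related deaminase screen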;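 also: plate controls were A3A with DMSO for no effect and wells lacking A3A enzyme for full effect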
Target sequence (P31941 whole entry, looked up): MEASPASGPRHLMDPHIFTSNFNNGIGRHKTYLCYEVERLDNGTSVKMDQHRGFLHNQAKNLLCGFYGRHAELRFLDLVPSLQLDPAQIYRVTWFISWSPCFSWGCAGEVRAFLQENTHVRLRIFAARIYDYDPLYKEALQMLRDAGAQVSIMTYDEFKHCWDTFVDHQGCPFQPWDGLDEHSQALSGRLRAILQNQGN
PHOSPHO1 block – blocks human PHOSPHO1 phosphatase activity; inhibition, % at 13.3 µM; AID 1565; recombinant PHOSPHO1, absorbance phosphatase assay; Q8TCT1; 290,000 tested, 1.1% active; in the data active = inhibition above about 60%
Target sequence (Q8TCT1 whole entry, looked up): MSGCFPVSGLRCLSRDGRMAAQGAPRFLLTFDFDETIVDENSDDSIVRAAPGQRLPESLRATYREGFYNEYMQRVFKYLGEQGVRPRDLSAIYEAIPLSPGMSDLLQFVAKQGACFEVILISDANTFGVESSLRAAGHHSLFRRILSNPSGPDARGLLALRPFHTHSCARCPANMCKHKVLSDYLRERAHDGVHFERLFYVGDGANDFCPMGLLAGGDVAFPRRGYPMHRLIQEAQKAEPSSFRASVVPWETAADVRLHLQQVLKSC
* hit, by the source's call; i = inactive; ? = inconclusive; . = no result given; + = active, no number. Unless noted, no rule for the calls is given here.

SMILES	APOBEC3G inh	PABP FP inh	PABP1 MLLE inh	eIF4H inh	APOBEC3A inh	PHOSPHO1 block
c1ccc(-c2csc(NC3=NCCCCC3)n2)cc1	-5	+	-7	2.5*	-2	-4
COc1ccc2cc(/C=C3\SC(=S)NC3=O)c(N3CCOCC3)nc2c1	-8	i	-40	17	-4	-7
O=C(N/N=C/c1c[nH]c2ccccc12)c1ccn(Cc2ccc(Cl)cc2Cl)n1	-3	i	1	-7	-3	38
CCOC(=O)C1=C(CSc2nc(C)cc(C)c2C#N)OC(N)=C(C#N)C1c1ccccc1 (stereo unspecified)	-5	i	6	5	-3	91*
CCOc1ccc(S(=O)(=O)NCC(=O)OCc2nnc(-c3ccccc3)o2)cc1	-5	.	0	.	-1	.
COc1cccc(/C=N/NC(=O)CNC(=O)C(c2ccccc2)c2ccccc2)c1O	-1	i	-11	-4	4	17
COc1ccc(CC(=O)Nc2cccc(-c3csc(C)n3)c2)cc1	-2	i	-9	2	0	12
CC(=O)Oc1ccc2c(=O)c(Oc3ccccc3)coc2c1OC(C)=O	0	+	4	98*	15	-4
Cc1cc(C)cc(CSCC(=O)NN=C2CCCCCC2)c1	-9	i	-5	-1	2	7
O=C(c1nnsc1S(=O)c1ccc(Cl)cc1)N1CCOCC1 (stereo unspecified)	-8	i	31	0	-1	28
O=C(NCCO)/C(=C\c1cccs1)NC(=O)c1cccs1	1	+	-4	3	-1	2
CCOC(=O)C1=C(N)n2c(s/c(=C\c3ccco3)c2=O)=C(C(=O)OCC)C1c1ccco1 (stereo unspecified)	.	+	-4	97*	.	-5
O=C(Nc1cccc(S(=O)(=O)NC2=NCCC2)c1)c1cc(-c2ccco2)nc2ccccc12	78	+	-28	90*	86	41
COc1ccc(OC)c(CCNC(=O)Cn2nc(C)c3c(C)n(-c4ccc(C)cc4)nc3c2=O)c1	-5	i	-10	-2	-3	38
NS(=O)(=O)c1ccc(N=Nc2c[nH]c(=O)c(O)c2)cc1	11	+	102	54*	12	25
O=C(Nc1nnc(-c2ccco2)s1)c1ccccc1	4	i	9	48	1	74*
Cc1ccc(N(CC(=O)N2CCCCCC2)S(C)(=O)=O)c(C)c1	.	.	-9	.	.	.
CCSc1ccc(-c2cc(NC=O)c3ncc(-c4cccc(C(=O)NCCN(C)C)c4)n3c2)cc1	.	.	-14	.	.	.
O=C(COC(=O)CCC(NC(=O)OCc1ccccc1)C(=O)OCC(=O)Nc1ccccc1)Nc1ccccc1 (stereo unspecified)	2	+	-4	-1	1	8
O=C(CCc1nc2ccccc2c(=O)[nH]1)Nc1nnc(SCc2ccc(F)cc2)s1	-7	.	-18	.	-1	.
Cc1sc2nc(CSCC(=O)NC3(C#N)CCCCC3)[nH]c(=O)c2c1C	-4	.	-44	.	15	.
OCc1ccc(O)c2ncccc12	-1	i	-6	12	4	-53
COc1ccc(-c2cnc(C(O)c3ccc(CN4CCCCC4)cc3)[nH]2)cc1 (stereo unspecified)	.	.	0	.	.	.
CCC(=O)/C=C1/Sc2ccc(OC)cc2N1CC	10	i	31	7	-1	12
COc1ccc(C(=O)NC(=S)Nc2ccc(Cc3ccncc3)cc2)cc1	-4	i	5	-8	-4	23
SMILES	APOBEC3G inh	PABP FP inh	PABP1 MLLE inh	eIF4H inh	APOBEC3A inh	PHOSPHO1 block
COc1ccc(NC(=O)CN2C(=O)COc3ccc(S(=O)(=O)N4CCCCCC4)cc32)cc1	5	i	-2	-1	0	64*
CC(C)CCNC(=O)c1cc2c(=O)n3ccccc3nc2s1	-5	i	8	5	1	47
CN(/N=C/c1cccnc1)c1cnn(-c2ccc(F)c(Cl)c2)c(=O)c1Cl	4	i	10	-46	1	-20
CC(O)CCC(=O)NNC1=CC(=O)CC(C)(C)C1 (stereo unspecified)	-8	i	.	-5	-3	64*
COc1cccc(NC(=S)N2CCC(NC(=O)c3ccco3)CC2)c1	-10	i	-48	-8	-4	46
O=C(Nc1ccccc1SC(=O)c1ccccc1)c1ccccc1	.	.	22	.	.	.
CCC(O)C1CCN(C(=O)c2ccc(OC3CCN(Cc4ccccn4)CC3)cc2)CC1 (stereo unspecified)	-5	i	1	-1	-3	70*
O=C(NC(=S)Nc1ccc(Cc2ccncc2)cc1)c1ccccc1F	-11	i	27	-4	7	63*
Nn1c(SC/C=C/c2ccccc2)nnc1-c1ccccn1	-15	i	-38	6	-4	84*
COc1ccc(-n2c(SC3CCOC3=O)nc3ccccc3c2=O)cc1OC (stereo unspecified)	-7	i	-13	-4	-3	66*
OCCNc1ncnc2c1ncn2[C@H]1CN(Cc2ccco2)C[C@@H](CO)O1	.	.	21	.	.	.
c1ccc(COC2CCCN(Cc3nc(-c4cnccn4)no3)C2)nc1 (stereo unspecified)	-5	i	1	-3	-1	61*
O=C(OCC(=O)N1CCOCC1)c1cc(F)c(F)cc1Cl	-6	i	2	-3	-4	13
Cc1cc2c(c(=O)o1)C(Cc1ccccc1)C(C#N)=C(N)O2 (stereo unspecified)	-3	+	-15	70*	-3	4
CC(C)CCNC(=O)CN(Cc1ccccc1)C(=O)CCC(=O)Nc1ccccn1	9	i	-4	-8	2	27
Cc1cccc(-c2cnc(C(O)c3ccc(-c4ccccc4)cc3)[nH]2)c1 (stereo unspecified)	.	.	8	.	.	.
CC=CCn1c(SCc2ccccc2)nc2c1c(=O)[nH]c(=O)n2C	.	.	43*	.	.	.
N#C/C(=C\c1c(N2CCC(C(N)=O)CC2)nc2ccccn2c1=O)C(=O)NCc1ccco1	4	+	-7	62*	4	8
CCN(CC)S(=O)(=O)c1ccc(C)c(NC(=S)Nc2cccc(S(=O)(=O)N3CCCCCC3)c2)c1	5	i	37*	-5	2	-1
O=C(CSC1=NCCS1)Nc1nc2ccccc2s1	-13	i	42*	-10	-4	-4
Nc1c(C=C2C=CC(=O)C=C2)c(=O)nc2sc(CC(=O)N3CCCCC3)nn12	7	.	-2	.	9	18
C=CCN1C(=O)c2ccc(C(=O)OCC(=O)Nc3ccc(S(N)(=O)=O)cc3)cc2C1=O	9	.	-41	.	20	.
C[C@H]1CN([C@@H](C)CO)S(=O)(=O)c2ccc(-c3cncnc3)cc2O[C@H]1CN(C)C(=O)NC1CCCC1	.	.	-6	.	.	.
Cc1ccc(C)c(OCc2nnc(N)s2)c1	-3	i	-27	-5	0	72*
CCn1c(Cc2ccccc2)nnc1SCC(=O)Nc1nc2ccccc2s1	-5	i	-10	-8	-4	4
COc1cccc2cc(-c3nc4ccccc4[nH]3)c(=O)oc12	-4	i	-15	3	-3	5
